# Laboratory results reported in PubChem BioAssay (NCATS).
# Inconclusive results are not listed. A number with no mark means an inactive call. Calls of active or inactive are those of the source. Unless noted, calls come from the whole dose curve; as a rule, active = well fitted curve in the direction sought with a large enough effect in the repeat runs; inconclusive = weak or mixed curves; inactive = no such curve, though single readings can be large; an effect the other way counts as inactive or inconclusive.
# Target: Nuclear receptor ROR-gamma (Homo sapiens) (UniProt P51449)
# Assay: qHTS assay for small molecule antagonists of the retinoid-related orphan receptor gamma (ROR-gamma) signaling pathway (AID 651802; active = well fitted curve in the direction sought with a large enough effect; an effect the other way counts as inactive or inconclusive; note: % is set by controls: 0 for no effect and ±100 for the full control effect; nearly all actives have a fitted effect of over 60% in size)
# Settings: ROR-gamma antagonist cell reporter assay; series mostly up to 92.2 µM; activity change, negative = inhibition: at the top concentration
# Summary of the method: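 CHO cells carrying TET-inducible ROR-gamma and an ROR response element–luciferase reporter were exposed to compound, then induced with doxycycline. After 16hr at 37C, luminescence was read; lower signal indicates antagonism.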
# Sequence of Nuclear receptor ROR-gamma (Homo sapiens) (P51449 whole entry, looked up): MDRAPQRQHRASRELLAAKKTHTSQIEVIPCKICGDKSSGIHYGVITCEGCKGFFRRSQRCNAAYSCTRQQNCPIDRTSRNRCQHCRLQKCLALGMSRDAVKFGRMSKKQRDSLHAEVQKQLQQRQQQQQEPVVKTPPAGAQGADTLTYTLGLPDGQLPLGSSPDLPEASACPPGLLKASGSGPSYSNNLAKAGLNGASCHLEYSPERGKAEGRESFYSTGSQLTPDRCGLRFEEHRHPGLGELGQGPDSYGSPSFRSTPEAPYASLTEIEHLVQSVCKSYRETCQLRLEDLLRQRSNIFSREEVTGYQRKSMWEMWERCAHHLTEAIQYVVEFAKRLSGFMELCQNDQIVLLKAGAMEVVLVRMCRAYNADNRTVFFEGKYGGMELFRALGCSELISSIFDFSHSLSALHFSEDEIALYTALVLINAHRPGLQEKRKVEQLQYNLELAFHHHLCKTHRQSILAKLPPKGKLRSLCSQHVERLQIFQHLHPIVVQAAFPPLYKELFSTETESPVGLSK
SMILES,"activity change, negative = inhibition",Potency
S=C=Nc1cccc2ccccc12,5.47%,–
N#CCCCl,–,inactive
O=NN(CCO)CCO,25.1%,–
Cc1ccccc1N,–,inactive
C=CCOC(C)=O,0.844%,–
CCCC(=O)Cl,54.4%,–
NC(=S)Nc1ccccc1,–,inactive
O=C(Cl)/C=C/C(=O)Cl,0.208%,–
C=C(Cl)Cl,35.5%,–
ClCBr,57.5%,–
COc1ccc(C=O)cc1OC,10.3%,–
C=CC(=O)OCC,8.59%,–
c1nc[nH]n1,12.9%,–
c1ccc2c(c1)CCCC2,13.9%,–
CCCSC(=O)Cl,5.45%,–
Clc1cccc(C(Cl)(Cl)Cl)n1,12.3%,–
O=NN(c1ccccc1)c1ccccc1,-6.85%,–
C1CCC2CCCCC2C1 (stereo not drawn),51.5%,–
CC(O)CCl (stereo not drawn),5.89%,–

# Test system: not listed separately
# Assay: qHTS assay for small molecule agonists of the antioxidant response element (ARE) signaling pathway measured by Nrf2-dependant transcriptional activity (AID 720636);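 note: HepG2 cells with an ARE-driven luciferase reporter; % of control where 0% means no effect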
# Settings: ARE-luc HepG2, Nrf2 luciferase reporter, 16 h; series mostly up to 92.4 µM; activation: at the top concentration
# Summary of the method: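 Attachment 6 hr at 37 C, then compound versus DMSO vehicle for 16 hr in ARE-luc HepG2 cells (1% dialyzed FBS); luminescence recorded 30 min after ONE-Glo addition at room temperature.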
SMILES,outcome,activation
Brc1ccccc1,inactive,–
CCOP(=S)(OCC)SCSC(C)(C)C,inactive,–
C=C(C)C#N,inactive,–
CCSC(=O)Cl,–,-0.769%
Cc1cccc([N+](=O)[O-])c1,inactive,–
Nc1c(Cl)c(Cl)nc(C(=O)O)c1Cl,inactive,–
CC(C)(C)OOC(C)(C)C,–,-1.62%
C=C(C)C(=O)OCC1CO1 (stereo not drawn),–,0.569%
Cc1ccc([N+](=O)[O-])cc1C,inactive,–
O=[N+]([O-])c1ccc(Cl)c(Cl)c1,–,0.183%
C=CC(=C)C,–,-0.453%
Cc1ccc2ccccc2c1,–,1.17%
Nc1ccccc1Cl,–,-0.77%
Clc1ccc2ccccc2c1,–,-0.769%
[O-][Br+2]([O-])O,inactive,–
OCC1CO1 (stereo not drawn),inactive,–
C=CCOC(=O)c1ccccc1N,–,-1.11%
C=CC(N)=O,inactive,–
CC(C)(c1ccccc1)c1ccc(O)cc1,–,-0.483%
CCN(CC)c1ccccc1,–,-0.226%

SMILES,outcome,activation
S=C=Nc1cccc2ccccc12,–,0.828%
N#CCCCl,inactive,–
O=NN(CCO)CCO,–,-0.66%
Cc1ccccc1N,inactive,–
C=CCOC(C)=O,–,0.343%
CCCC(=O)Cl,–,-0.347%
NC(=S)Nc1ccccc1,inactive,–
O=C(Cl)/C=C/C(=O)Cl,–,-0.0784%
C=C(Cl)Cl,–,-0.71%
ClCBr,–,-1.53%
COc1ccc(C=O)cc1OC,inactive,–
C=CC(=O)OCC,–,-0.222%
c1nc[nH]n1,–,0.0948%
c1ccc2c(c1)CCCC2,–,-0.639%
CCCSC(=O)Cl,–,-1.3%
Clc1cccc(C(Cl)(Cl)Cl)n1,inactive,–
O=NN(c1ccccc1)c1ccccc1,inactive,–
C1CCC2CCCCC2C1 (stereo not drawn),–,0.237%
CC(O)CCl (stereo not drawn),inactive,–
